Source: PubChem (National Center for Advancing Translational Sciences (NCATS))
The entries come from a sample that favours hits as a whole.
HT1080NT lethal = kills 2HG-producing HT-1080-NT fibrosarcoma cells; HT-1080-NT fibrosarcoma viability, CellTiter-Glo ATP luminescence, 48 h; Potency, µM (series often up to 46.1 µM), most hits filed as cytotoxic; 1.6% of 360,000 active; AID 686970;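 further: NT is the 2HG producing partner of a matched IDH1 knockdown line; nearly all actives have a fitted effect of over 55% in size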
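A 48-hour cytotoxicity screen used HT-1080-NT cells plated 2 hours before compound delivery. ATP-based CellTiter-Glo luminescence measured viability, normalized to DMSO and no-cell controls.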
DT40 TDP1 CPT = DT40-hTDP1 cell growth loss with CPT; chicken DT40 Tdp1-/-;hTDP1 cells + 20 nM CPT, ATP luminescence, 48 h; Potency, µM (titrated, usually from 46.2 µM), hits mostly inhibitors; 12% of 420,000 active; AID 686979; further: nearly all actives have a fitted effect of over 55% in size
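Chicken DT40 Tdp1-/- cells stably complemented with human TDP1 were seeded at 400 cells/well in medium containing 20 nM camptothecin, exposed to pin-transferred compounds, and grown at 37 °C for at least 48 hr. Viability was read as ATP luminescence.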
HT1080 IDH1KD tx = toxicity to HT-1080 IDH1 knockdown cells (counter line); AID 686971; 2% of 360,000 active; HT-1080 IDH1 knockdown viability, ATP luminescence, 48 h; Potency, µM (series often up to 46.1 µM), actives largely listed as cytotoxic
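Using the IDH1-knockdown HT-1080 line run in the same batch and compound series as the NT line, viability after 48 h at 37 °C was determined by CellTiter-Glo luminescence and expressed as % activity.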
DT40 TDP1 no CPT = qHTS for Inhibitors of human tyrosyl-DNA phosphodiesterase 1 (TDP1): qHTS in cells in absence of CPT; DT40 Tdp1-/- hTDP1 cells, no CPT, ATP luminescence, 48 h; Potency, µM (doses to about 46.2 µM), usual class: inhibitors; 15% of 420,000 active; AID 686978, 2013; further: nearly all actives have a fitted effect of over 55% in size
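Growth of hTDP1-complemented DT40 Tdp1-knockout cells is measured by ATP luminescence after at least 48 hr compound exposure at 37 °C, with DMSO substituting for the 20 nM CPT used in the parallel screen.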
IL1B secr inh = blocks inflammasome-driven IL-1 beta release; THP-1 LPS/ATP IL-1B secretion, AlphaLISA, 16 h; hits give low values; activity change, % at 57.5 µM; 4.7% of 360,000 active; in the data active means activity change below about -50%; inconclusive means mostly about -30% to -49%
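Secreted IL-1B measured by AlphaLISA bead assay after 16 h compound exposure of THP-1 cells; compounds (final up to 57.5 uM) added 1 h before LPS (250 ng/mL) and ATP (1.25 mM) stimulation; lower signal means less secretion.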
12-LOX inh = ALOX12 (human) lipoxygenase inhibition | P18054 | purified 12hLO, xylenol orange hydroperoxide absorbance | Potency, µM (doses to about 108 µM), usual class: inhibitors | 1.1% of 580,000 active | AID 1671190
Target sequence (P18054 whole entry, looked up): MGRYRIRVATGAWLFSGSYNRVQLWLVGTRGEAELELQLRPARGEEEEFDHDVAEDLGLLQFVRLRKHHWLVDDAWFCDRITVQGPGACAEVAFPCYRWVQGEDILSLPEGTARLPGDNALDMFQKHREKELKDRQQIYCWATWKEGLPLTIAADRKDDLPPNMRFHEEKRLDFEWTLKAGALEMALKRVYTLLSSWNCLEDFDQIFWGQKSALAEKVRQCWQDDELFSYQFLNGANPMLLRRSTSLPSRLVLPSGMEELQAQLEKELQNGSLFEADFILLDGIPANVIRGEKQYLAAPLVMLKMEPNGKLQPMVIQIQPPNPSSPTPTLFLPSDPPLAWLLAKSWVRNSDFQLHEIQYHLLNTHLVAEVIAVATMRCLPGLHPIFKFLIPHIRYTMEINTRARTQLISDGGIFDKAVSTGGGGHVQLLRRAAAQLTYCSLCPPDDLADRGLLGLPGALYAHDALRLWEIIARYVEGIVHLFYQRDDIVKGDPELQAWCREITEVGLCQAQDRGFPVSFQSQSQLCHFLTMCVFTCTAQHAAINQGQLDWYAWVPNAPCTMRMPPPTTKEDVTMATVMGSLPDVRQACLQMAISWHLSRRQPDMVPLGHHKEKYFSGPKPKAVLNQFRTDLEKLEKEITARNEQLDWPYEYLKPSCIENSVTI
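Purified human 12hLO (150 nM final) in 25 mM Hepes, 0.01% Triton X-100, pH 7.0 was preincubated 15 min at room temperature with compound. Then 40 uM arachidonic acid was added, 30 min. Hydroperoxide was read by Fe-XO absorbance ratio 573/405 nm.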
Numbers stand for hits; – = inactive; ? = inconclusive; · = no result shown; ! = not active in a repeat. Unless noted, the call rests on the fitted dose curve; in most records, active means well fitted curve in the direction sought with a large enough effect; inconclusive means small, poorly fitted or top-dose-only effect, or another doubt; inactive means no such curve, though single readings can be large; an effect the other way counts as inactive or inconclusive.

SMILES	HT1080NT lethal	DT40 TDP1 CPT	HT1080 IDH1KD tx	DT40 TDP1 no CPT	IL1B secr inh	12-LOX inh
CCOc1ccc2c(c1)cc(C(=O)Nc1ccccc1OCC)n2C	·	·	·	·	·	–
CCn1nc(C(C)C)cc1C(=O)N1CCCC(CO)(Cc2ccc(F)cc2F)C1 (stereo unspecified)	–	23µM	–	?	–	–
COCc1c(C(=O)OCC(=O)NCC2CCCO2)sc2cccc(F)c12 (stereo unspecified)	·	·	·	·	·	–
COc1ccc(CNC(=O)CCCn2nc(C)c3c(C)n(-c4ccc(C)cc4)nc3c2=O)cc1	–	?	–	9.2µM	–	–
COc1ccc(-c2nc(Cn3c(SCc4cccc(F)c4)nc4cccnc43)c(C)o2)cc1	·	?	·	?	·	–
C(=N\Nc1nc(N2CCCCC2)nc(N2CCCCC2)n1)/c1c[nH]c2ccccc12	?	?	–	16µM	-60	–
COCC(=O)N(Cc1ccc(OC)cc1)Cc1nc2ccccc2c(=O)[nH]1	–	–	–	–	–	–
c1ccc(-c2nc(-c3ccco3)cs2)nc1	–	15µM	–	16µM	–	?
COc1ccc(-c2nn(-c3ccccc3)cc2C=O)cc1[N+](=O)[O-]	–	–	–	–	-83.5	–
COc1ccc(-c2nc(-n3c(C)c(C(C)=O)c(C(C)=O)c3C)sc2C)cc1OC	–	?	–	?	–	–
COc1ccc2cc(C(c3nnnn3CC3CCCO3)N3CCOCC3)c(=O)[nH]c2c1 (stereo unspecified)	–	–	–	–	–	–
CC(=O)c1ccc2c3c(cccc13)CC2	–	–	–	–	–	–
CS(=O)(=O)c1ccccc1C(=O)Nc1ccc(-c2nc3ccccc3o2)cc1	–	?	–	23.1µM	–	–
CC(C)CN(CCNC(=O)CN1C(=O)CSc2ccc(S(=O)(=O)N3CCOCC3)cc21)CC(C)C	–	18.4µM!	–	20.6µM!	–	–
CN(Cc1ccccc1F)c1nc(-c2cccnc2)nc2ccccc12	–	20.6µM	–	?	-76.4	?
COc1ccc(CCNC(=O)c2ccc(S(=O)(=O)N(C)c3ccccc3)cc2)cc1OC	–	?	–	23.1µM	–	–
Cc1cc(/C=C2\SC(=S)N(C)C2=O)c(C)n1-c1cccc(O)c1	–	23.1µM	–	?	–	?
Cc1c(C(=O)CSc2nnc(C3CC3)n2C)sc2ccccc12	·	·	·	·	·	–
Cc1cc(C)[n+]2n1C(=O)C(c1ccccc1)=C2[O-]	–	–	–	–	–	–
CC(C)C(=O)Nc1ccc2nc(SCC(=O)N3CCCC3)sc2c1	·	?	·	?	·	–
CCOC(=O)C1(Cc2cccc(OC)c2)CCN(Cc2cccc(OC)c2O)CC1	?	23.1µM	?	20.6µM	?	?
COc1ccc(C)cc1NC(=O)C(Cc1ccccc1)NS(=O)(=O)c1cccs1 (stereo unspecified)	·	18.4µM	·	?	·	–
COc1ccc(CCNc2ncnc3c2CN(C2CCCC2)C(=O)CN3C)cc1	·	·	·	·	·	–
N#CC(C#N)=C1C=CC=CN1/C(=C\c1ccco1)C(=O)c1ccc(-c2ccccc2)cc1	?	0.92µM	?	0.581µM	-66.8	?
CCOC(=O)c1cccc(NC(=O)N2CC=C(c3c[nH]c4ccccc34)CC2)c1	·	?	·	21µM	·	–
SMILES	HT1080NT lethal	DT40 TDP1 CPT	HT1080 IDH1KD tx	DT40 TDP1 no CPT	IL1B secr inh	12-LOX inh
COc1ccc2cc(CCNS(=O)(=O)c3c(C)cc(C)cc3C)c(=O)[nH]c2c1	–	?	–	–	–	–
COc1cccc(N2CCN(C(=O)C3CCCN(c4ncnc5c4nc4n5CCCCC4)C3)CC2)c1 (stereo unspecified)	–	16µM	–	?	–	–
O=[N+]([O-])c1cccc(-c2noc([C@@H]3Cc4nc[nH]c4CN3CC3CCCCC3)n2)c1	·	·	·	·	·	–
C[C@H](CO)N1C[C@H](C)[C@@H](CN(C)Cc2ccncc2)Oc2c(NC(=O)C3CCCCC3)cccc2C1=O	–	?	–	?	–	–
COc1ccc(OC)c(S(=O)(=O)n2nc(-c3ccccc3)cc2N)c1	–	–	–	–	–	–
O=C(NC1CCN(Cc2ccccc2)CC1)C1CCN(S(=O)(=O)c2ccccc2)CC1	–	–	–	?	–	–
CCn1c(C(=O)NCc2cccc(Br)c2)cc2oc3ccccc3c21	·	?	·	15µM	·	–
COc1ccccc1/C=C/C(=O)NC(=S)Nc1ccc(S(=O)(=O)N(C)c2ccccc2)cc1	–	?	–	23.1µM	–	–
COC(/C=C/Nc1ccc(OC)cc1)=C(C#N)C#N	–	–	–	–	-59	–
CC(=O)N1CCN(c2ccc([N+](=O)[O-])cc2)CC1	–	–	–	–	–	–
O=C(C[C@H]1C(=O)N(Cc2ccccc2)C[C@@H]1c1ccc(Br)cc1)Nc1ccc(Br)cc1	–	25.9µM	?	25.9µM	–	–
O=C(NCc1cccc(Cl)c1)c1ccc(S(=O)(=O)Nc2cccc(C(F)(F)F)c2)cc1	–	?	–	?	-78	–
COc1ccc(Cn2c(=O)c3ccccc3n3c(-c4ccc(C)cc4)nnc23)cc1	·	?	·	?	·	–
COc1ccc(NC(=O)C2(C)Cc3c(-c4cccc(C(F)(F)F)c4)ccnc3O2)cn1 (stereo unspecified)	?	5.2µM	?	2.9µM	–	–
CC1CCN(S(=O)(=O)c2ccc(C(=O)Nc3nnc(C4=COCCO4)o3)cc2)CC1	–	23.1µM	?	?	–	–
Cc1cccc(CSc2nc3ccncc3n2Cc2ccc(C(=O)NCCN(C)C)cc2)c1	·	·	·	·	·	–
N#Cc1ccccc1COC(=O)C(c1ccccc1)c1ccccc1	·	·	·	·	·	–
CN(C)CCNc1oc(-c2ccc(COc3ccc(Cl)cc3)o2)nc1C#N	·	16.4µM	·	8.2µM	·	?
CCCn1c(=O)c2sccc2n2c(CCCC(=O)Nc3ccc(Oc4ccccc4)cc3)nnc12	·	10µM	·	15µM	·	?
COCCOCc1nc(C2CCCCN2C(=O)c2ccc(OC)c(OC)c2)no1 (stereo unspecified)	·	·	·	·	·	–
Cc1cc(NC(=O)Cn2cccc2-c2nc(-c3ccc4c(c3)OCO4)no2)n[nH]1	·	·	·	·	·	–
Cn1nc(-c2nncn2CC2CC2)c2c1CCN(C(=O)Cc1c[nH]c3ccccc13)C2	·	·	·	·	·	–
CCOc1cc(C(=O)NCc2n[nH]c(=O)c3ccccc23)cc(OCC)c1OCC	·	·	·	·	·	–
CCc1oc2cc(O)ccc2c(=O)c1-c1ccccc1OC	·	·	·	·	·	–
COc1cc(NC(=O)Nc2nnc(N3CCCCCC3)s2)cc(OC)c1	·	23µM	·	16µM	·	–
COc1ccc(Cc2nnc(Nc3ccc(C)cc3)o2)cc1OC	–	8.2µM	?	6.5µM	–	–
